# In the supplement of paper PMC10477191:
# ± gives the standard deviation of the averaged measurements.
# Tested on: Drosophila ezoana antennal basiconic sensillum ab7
# Experiment: odor-evoked OSN spike response (post minus pre-stimulus); higher = stronger neuronal excitation
# Conditions: odor dilution: 10^-4
# Method: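 Single sensillum recordings from antennal basiconic sensilla of D. ezoana. A 500 ms pulse of odorant (10^-4 in mineral oil or DMSO) was delivered; the response is the change in action potential frequency between the 1 s pre- and post-stimulus windows (spikes/s).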
row,SMILES,odor-evoked OSN spike response [spikes/s]
1,CCCC(=O)CC [3-hexanone],53.1 ± 33
2,CCCCCC(=O)OCC [ethyl hexanoate],74.4 ± 40
3,CCCCCCO [1-hexanol],53.6 ± 33
4,CCCCC(C)=O [2-hexanone],50.2 ± 29
5,CCOC(=O)CC(C)O (centres undefined) [Ethyl-3-hydroxybutyrate],80.1 ± 47
6,CCCCCCCC(C)O (centres undefined) [2-nonanol],52.3 ± 32
7,C[C@H]1CCC[C@@]2(C)CCCC[C@]12O [geosmin],3.51 ± 21
8,C=CC(O)CCCCC (centres undefined) [1-octen-3-ol],107 ± 43
9,CCOC(=O)C(C)O (centres undefined) [Ethyl lactate],60.2 ± 36
10,CC(=O)CCC=C(C)C [6-methyl-5-hepten-2-one],140 ± 40
11,CCCCCCCC(C)=O [2-nonanone],66.8 ± 40
12,CCCCCOC(C)=O [pentyl acetate],59.2 ± 30
13,CCCCCC(C)=O [2-heptanone],138 ± 39
14,CCCCC(C)O (centres undefined) [2-hexanol],56.1 ± 29
